Screening results as filed in PubChem BioAssay.
Hits are enriched below; roughly 2.8% of the tested compounds scored in any of these assays.
p-CIP stab down = p/CIP protein destabilization; Q05BA5; F442A p/CIP-EGFP cells, EGFP fluorescence, 16 h; decrease of EGFP signal, % at 10 µM; 290,000 tested, 0.01% active; AID 1984;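 active means EGFP signal decrease of at least 30% at 10 µM or well 3 SD below plate mean, unless failing retest; inactive means the rest, including hits failing retest or dose response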
PolyA inhibitor = blocks polyadenylation in yeast reporter cells. S. cerevisiae SKY197-pL101 polyadenylation reporter, beta-gal luminescence; efflux-impaired pdr1/pdr3 knockout yeast; score 100 = 6 SD above DMSO. activity score, % at 12 µM. 300,000 tested, 0.02% active. AID 1875;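 active means lowest replicate activity score at least 50, where 100 means six control SD above control mean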;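 further: yeast exposed to compound for 9 h at 30 °C; higher score means more reporter readthrough which indicates perturbed polyadenylation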
AHR activator = activators of human aryl hydrocarbon receptor. activation, % at 5 µM. AHR-responsive luciferase reporter cells, luminescence. P35869. 320,000 tested, 2.5% active; in the data active means activation above about 47%;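 further: 0% = vehicle wells and 100% = reference agonist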
Target sequence (P35869 whole entry, looked up): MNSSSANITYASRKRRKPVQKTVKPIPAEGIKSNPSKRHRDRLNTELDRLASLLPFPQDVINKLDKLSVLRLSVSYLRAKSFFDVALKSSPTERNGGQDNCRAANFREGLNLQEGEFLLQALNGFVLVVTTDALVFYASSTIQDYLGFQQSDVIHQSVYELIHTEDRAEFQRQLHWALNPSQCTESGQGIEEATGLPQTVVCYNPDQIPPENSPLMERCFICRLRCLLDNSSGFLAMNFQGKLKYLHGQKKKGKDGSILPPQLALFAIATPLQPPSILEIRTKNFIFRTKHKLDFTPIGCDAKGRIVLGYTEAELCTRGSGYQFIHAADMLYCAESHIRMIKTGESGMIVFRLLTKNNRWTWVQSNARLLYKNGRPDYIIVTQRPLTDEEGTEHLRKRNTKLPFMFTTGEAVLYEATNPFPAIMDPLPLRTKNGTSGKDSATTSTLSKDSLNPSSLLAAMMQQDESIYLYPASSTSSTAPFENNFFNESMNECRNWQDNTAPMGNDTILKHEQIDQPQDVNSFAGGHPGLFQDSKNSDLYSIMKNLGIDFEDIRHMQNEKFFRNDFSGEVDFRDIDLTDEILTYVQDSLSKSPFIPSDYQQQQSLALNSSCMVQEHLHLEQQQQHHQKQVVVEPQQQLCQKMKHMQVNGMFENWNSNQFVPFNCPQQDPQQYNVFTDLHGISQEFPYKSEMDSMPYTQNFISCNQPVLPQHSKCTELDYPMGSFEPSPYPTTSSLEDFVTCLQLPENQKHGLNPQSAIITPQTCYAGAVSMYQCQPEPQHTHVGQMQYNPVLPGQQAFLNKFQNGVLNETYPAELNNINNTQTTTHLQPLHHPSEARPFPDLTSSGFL
HIF act = HIF pathway transcriptional activation. U2OS HRE-luciferase reporter, luminescence; normalized: DMSO 0%, desferrioxamine 100%. activation, % at 7.5 µM (by protocol). 300,000 tested, 0.32% active;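 active means mean activation of at least 10% of the iron chelator positive control signal, with at least half of replicates also reaching 10%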
Platelet DG rel = modulates dense granule release in human platelets | human platelet-rich plasma, SFLLRN dense granule ATP release, luminescence | 300,000 tested, 0.22% active | inhibition, %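 (compounds screened at 7.5 µM in platelet-rich plasma)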 | AID 1663;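 active means mean replicate score, as percent of positive control, at or above 50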
Numbers without * were called inactive.

Results for COc1ccc2nc(N3CCOCC3)cc(C)c2c1 ?
p-CIP stab down: -2.2; PolyA inhibitor: 15.9; AHR activator: -5.2; HIF act: 2.2; Platelet DG rel: 13.1

Results for Cc1ccc2nc(SCC(=O)N3CCN(C(=O)c4ccco4)CC3)[nH]c2c1 ?
p-CIP stab down: -14.2; PolyA inhibitor: -0.4; AHR activator: 67.9*; HIF act: 0.2; Platelet DG rel: -48.1

What do the screens show for `COc1ccc(OC)c(NC(=O)/C=C/c2ccccc2[N+](=O)[O-])c1`?
p-CIP stab down: -3.6; PolyA inhibitor: -12.4; AHR activator: 70.9*; HIF act: 0.8; Platelet DG rel: 23.2

How did COc1ccc2nc(NC(=O)C3CSC4(C)CCC(=O)N34)sc2c1 (stereo unspecified) do in these assays?
PolyA inhibitor: -9.7; AHR activator: 5.1; HIF act: 1.2; Platelet DG rel: 4.4

How did O=C(COC(=O)c1ncc(Cl)c(Cl)c1Cl)Nc1ccc(Cl)cn1 do in these assays?
PolyA inhibitor: -5.2; AHR activator: 66.4*; HIF act: 0.2; Platelet DG rel: -24.0

What do the screens show for `O=C1CCc2cc(S(=O)(=O)NC3CCCCC3)ccc2N1`?
AHR activator: 0.2

How did O=c1[nH]c(/C(Cl)=C/c2cc(Cl)ccc2O)nc2cc(Cl)ccc12 do in these assays?
p-CIP stab down: 4.1; PolyA inhibitor: -10.9; AHR activator: 34.5; HIF act: 0.5; Platelet DG rel: -7.5

Results for CN(C)c1ncnc2c1ncn2C1OC(CO)C(O)C1O (stereo unspecified) ?
p-CIP stab down: -2.0; PolyA inhibitor: 10.5; AHR activator: 41.8; HIF act: -1.3; Platelet DG rel: -1.0

What do the screens show for `CCN(CC)CCNC(=O)c1cc2c(-c3ccc(Cl)cc3)nn(C)c2s1`?
p-CIP stab down: 2.8; PolyA inhibitor: -12.2; AHR activator: 52.9*; Platelet DG rel: 3.3

What do the screens show for `N/C(=N\OC(=O)c1ccccc1Cl)c1ccccn1`?
p-CIP stab down: 4.1; PolyA inhibitor: -7.4; AHR activator: 52.3*; HIF act: -3.1; Platelet DG rel: 56.0*

What do the screens show for `FC(F)(F)c1cccc(NC(=S)Nc2cccc(NC(=S)Nc3cccc(C(F)(F)F)c3)n2)c1`?
p-CIP stab down: 1.0; PolyA inhibitor: -6.9; AHR activator: 65.6*; HIF act: 0.7; Platelet DG rel: -0.1

Results for CN1c2ccsc2/C(=N/NC(=O)c2c(F)cccc2F)CS1(=O)=O ?
p-CIP stab down: -30.7; PolyA inhibitor: 11.2; AHR activator: 3.5; HIF act: -0.8; Platelet DG rel: -2.6

How did Cn1cc(-c2nnc(-c3ccccc3)o2)c2ccccc21 do in these assays?
p-CIP stab down: 1.6; PolyA inhibitor: -15.5; AHR activator: 48.9*; HIF act: 0.0; Platelet DG rel: 1.5

What do the screens show for `CN(C)CCNC(=O)c1cc2c(s1)-c1ccccc1OC2`?
p-CIP stab down: -3.9; PolyA inhibitor: 25.9; AHR activator: 5.1; HIF act: 2.2; Platelet DG rel: -15.1

Results for O=C(Nc1cccc(-c2cn3cccnc3n2)c1)c1ccc2c(c1)OCO2 ?
p-CIP stab down: -3.0; PolyA inhibitor: 7.5; AHR activator: 48.7*; HIF act: 2.1; Platelet DG rel: 4.4

What do the screens show for `CCc1noc(C)c1C(=O)Nc1nc2ccc(F)cc2s1`?
PolyA inhibitor: 14.6; AHR activator: 52.0*; HIF act: 2.1; Platelet DG rel: 3.6

Results for CCc1nnc(NC(=O)CSc2nc3cc(OC)ccc3cc2C)s1 ?
p-CIP stab down: -2.8; PolyA inhibitor: -5.9; AHR activator: 4.4; HIF act: 0.0; Platelet DG rel: -3.8

Results for S=C(Nc1ccc2cn[nH]c2c1)Nc1ccccc1Cl ?
p-CIP stab down: 1.9; PolyA inhibitor: 12.1; AHR activator: 17.4; HIF act: 10.6*; Platelet DG rel: -9.1

What do the screens show for `CCCCCCCCC1=NCCc2c1[nH]c1ccccc21`?
p-CIP stab down: -5.2; PolyA inhibitor: 10.7; AHR activator: 36.1; HIF act: 0.6; Platelet DG rel: 25.6

Results for CC1CCN(c2ccc(N3C(=O)C4CCCCC4C3=O)cc2[N+](=O)[O-])CC1 (stereo unspecified) ?
p-CIP stab down: -18.9; PolyA inhibitor: 12.5; AHR activator: -0.9; HIF act: 0.1; Platelet DG rel: -24.5

Results for CCn1c2ccccc2c2cc(NC(=O)COC(=O)c3cccc(S(=O)(=O)NC)c3)ccc21 ?
p-CIP stab down: 0.2; PolyA inhibitor: 10.5; AHR activator: 100.1*; HIF act: -0.1; Platelet DG rel: -16.5

What do the screens show for `COc1ccc(Cl)cc1NS(=O)(=O)c1cccc(C(=O)NCCCN2CCCC2=O)c1`?
p-CIP stab down: -3.7; PolyA inhibitor: -2.8; AHR activator: -0.9; HIF act: 0.1; Platelet DG rel: 19.6

How did C/C(=N\O)C(=O)Nc1ccccc1 do in these assays?
p-CIP stab down: 0.5; PolyA inhibitor: 17.5; AHR activator: 1.4; HIF act: 231.3*; Platelet DG rel: -12.1

What do the screens show for `CC1=C(C(N)=O)C(c2cccs2)n2nc(-c3cccc(Cl)c3)nc2N1` (stereo unspecified)?
p-CIP stab down: 9.9; PolyA inhibitor: 3.2; AHR activator: 66.9*; HIF act: -1.2; Platelet DG rel: -1.7

How did O=C(NN=C1CCCCCC1)c1ccc2c(c1)OCO2 do in these assays?
p-CIP stab down: -11.1; PolyA inhibitor: -27.9; AHR activator: 30.7; HIF act: 3.1; Platelet DG rel: 4.8

What do the screens show for `COc1ccccc1/C=C/CN1CCC(n2nccc2NC(=O)CCc2ccccc2)CC1`?
p-CIP stab down: -5.8; PolyA inhibitor: -10.1; AHR activator: 8.1; HIF act: -0.8; Platelet DG rel: -19.5

How did Oc1[nH]c2ccc(Br)cc2c1N=NC(=S)Nc1ccc(F)cc1 do in these assays?
p-CIP stab down: -10.0; PolyA inhibitor: -9.2; AHR activator: 74.8*; HIF act: -0.3; Platelet DG rel: 8.8

Results for Oc1ccc(/C=N/n2c3ccccc3c3ccccc32)cc1 ?
p-CIP stab down: 3.6; PolyA inhibitor: -15.5; AHR activator: 54.6*; HIF act: 1.9; Platelet DG rel: 4.8

What do the screens show for `Cc1cc(C(C)(C)C)ccc1OCC(=O)N/N=C\c1c(C)n(C)n(-c2ccccc2)c1=O`?
p-CIP stab down: 9.2; PolyA inhibitor: -4.0; AHR activator: 8.6; HIF act: -0.1; Platelet DG rel: -20.1

What do the screens show for `Cc1cc(-n2c(C)cc(C(=O)CSc3nncn3C(C)C)c2C)no1`?
PolyA inhibitor: 0.9; AHR activator: 11.6; HIF act: 0.4; Platelet DG rel: -2.0

What do the screens show for `COc1c(C)cc(C(=O)C2CCCN(C(=O)c3ccc4cc[nH]c4c3)C2)cc1C` (stereo unspecified)?
p-CIP stab down: 8.5; PolyA inhibitor: -2.3; AHR activator: 0.0; HIF act: -0.7; Platelet DG rel: 3.2

Results for O=C(Nc1cccc2ccccc12)c1cccc([N+](=O)[O-])c1 ?
p-CIP stab down: -4.4; PolyA inhibitor: -3.4; AHR activator: 34.4; HIF act: 1.9; Platelet DG rel: 0.4
